High-throughput results: PubChem, National Center for Advancing Translational Sciences (NCATS)
PMP22 txn – PMP22 gene transcription modulation. S16 Pmp22-F2sN Schwann cells, FLuc/NLuc coincidence luminescence, 24 h. Potency, µM (titrated, usually from 57.5 µM), inactives show at the top dose activity change, negative = inhibition, actives largely listed as inhibitors. 43,000 compounds, 2% hits; active = clear falling dose curves in both reporters; inconclusive = both reporters move, but less clearly or upward; inactive = either reporter flat; the % is the NLuc reporter signal; also: potency is read from the fitted curve at half-maximal effect; % is scaled to controls: 0 for no effect and ±100 for the full control effect
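Schwann cells carrying the coincidence reporter were exposed to library compounds for 24 h at 37C, then lysed and read for FLuc and, after quenching, NLuc luminescence on a CCD imager.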
GALC G270D up – enhancers of human galactocerebrosidase G270D mutant activity in cells; 145M-Twi-hGALC-G270D cells, HMU-beta-Gal fluorescence, 48 h; 45,000 compounds, 0.1% hits; Potency, µM (top dose mostly 57.5 µM), actives largely listed as activators; AID 1159614; also: potency is read from the fitted curve at half-maximal effect; 0% is about no effect; nearly all actives have a fitted effect of over 65% in size
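qHTS, 1536-well; 145M-Twi-hGALC-G270D cells (WT line also made) in DMEM/F12 + 10% FBS; compound incubation on live cells; HMU-β-gal 0.1 mM final, pH 5.2, NaTC; carbonate stop; fluorescence increase = enhanced residual activity.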
mTORC1 inh – inhibitors of mTORC1 signaling in Tsc2-/- p53-/- MEF cells | Tsc2-/- p53-/- MEF, phospho-rpS6 immunofluorescence/PI, 24 h | Potency, µM (titrated, usually from 38.3 µM), for the others: at the highest dose activity change, negative = inhibition, hits mostly inhibitors | 44,000 compounds, 0.78% hits;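 also: potency is read from the fitted curve at half-maximal effect; plate controls were DMSO for no effect and rapamycin for full effect; nearly all actives have a fitted effect of over 50% in size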
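Compounds act on Tsc2-/-, p53-/- fibroblasts carrying an empty vector for 24 h before fixation and dual staining for phospho-S6 and DNA (propidium iodide). Values are percentages of cells above a rapamycin-defined pS6/PI threshold.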
S16 F2sN tox – toxic to S16 Pmp22-F2sN Schwann cells. Potency, µM (titrated, usually from 57.5 µM), without a hit: top-dose activity change, negative = cytotoxicity, usual class: cytotoxic. AID 1508642. 43,000 compounds, 0.48% hits. S16 Pmp22-F2sN Schwann cells viability, CellTiter-Glo, 24 h; also: potency is read from the fitted curve at half-maximal effect; % is scaled to controls: 0 for no effect and ±100 for the full control effect; nearly all actives have a fitted effect of over 65% in size
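S16 Pmp22-F2sN Schwann cells (500-1,000/well) in phenol-red-free DMEM with 10% FBS received 23 nL compound by pin tool for 24 h at 37 °C. Viability was then read as CellTiter-Glo luminescence after 15 min at room temperature.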
NLuc sat counter – NanoLuc enzyme inhibition artifact for PMP22 screen; shares compounds with PMP22 txn; Secreted NLuc enzyme (filtered S16 cell medium), Nano-Glo luminescence; Potency, µM (top dose mostly 57.5 µM), without a hit: top-dose activity change, negative = inhibition, usual class: inhibitors; 690 compounds, 4% hits; AID 1508638; also: potency is read from the fitted curve at half-maximal effect; % is scaled to controls: 0 for no effect and ±100 for the full control effect
NLuc Km ctr – NanoLuc inhibition at Km substrate, PMP22 artifact check; AID 1508639; secreted NLuc enzyme, coelenterazine luminescence, Km conditions; 690 compounds, 5% hits; Potency, µM (titrated, usually from 57.5 µM), for the others: top-dose activity change, negative = inhibition, hits mostly inhibitors; shares compounds with PMP22 txn; also: potency is read from the fitted curve at half-maximal effect; % is scaled to controls: 0 for no effect and ±100 for the full control effect
FLuc ctr PMP22 – counter-screen for PMP22 expression modulators: firefly luciferase inhibition. shares compounds with PMP22 txn. purified P. pyralis FLuc, luminescence, 10 min. Potency, µM (top dose mostly 57.5 µM), for inactives: top-dose activity, negative = inhibition, usual class: inhibitors. 690 tested, under 10 active. AID 1508640; also: % of control where 0% means no effect
Target sequence (P08659 whole entry, looked up): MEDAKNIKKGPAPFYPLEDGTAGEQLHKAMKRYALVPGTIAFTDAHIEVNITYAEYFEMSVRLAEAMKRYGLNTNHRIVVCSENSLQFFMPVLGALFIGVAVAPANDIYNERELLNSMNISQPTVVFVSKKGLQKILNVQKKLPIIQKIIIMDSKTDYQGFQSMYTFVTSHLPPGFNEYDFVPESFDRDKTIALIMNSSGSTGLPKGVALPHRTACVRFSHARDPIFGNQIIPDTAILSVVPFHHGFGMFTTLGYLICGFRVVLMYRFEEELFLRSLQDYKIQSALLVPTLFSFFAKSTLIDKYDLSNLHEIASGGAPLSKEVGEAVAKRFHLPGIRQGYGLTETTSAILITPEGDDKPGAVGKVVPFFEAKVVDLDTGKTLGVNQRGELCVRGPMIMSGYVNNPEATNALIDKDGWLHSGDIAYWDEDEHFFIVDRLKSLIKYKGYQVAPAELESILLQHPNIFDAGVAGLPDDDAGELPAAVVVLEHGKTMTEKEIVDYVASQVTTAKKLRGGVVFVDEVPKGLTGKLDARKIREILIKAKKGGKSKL
S16 F2sN tox cnf – S16 Schwann cell cytotoxicity, confirmatory. shares compounds with PMP22 txn. S16 Schwann cells viability, CellTiter-Glo ATP luminescence, 24 h. Potency, µM (top dose mostly 57.5 µM), for the others: at the highest dose activity change, negative = viability loss, most hits filed as cytotoxic. 690 compounds, 7% hits; also: potency is read from the fitted curve at half-maximal effect; % is scaled to controls: 0 for no effect and ±100 for the full control effect
PMP22 txn conf – confirmation of modulators of PMP22 gene transcription in S16 cells. shares compounds with PMP22 txn. S16 Schwann cells Pmp22-F2sN, dual luciferase, 24 h. Potency, µM (highest dose often 57.5 µM), for the others: at the highest dose activity change, negative = inhibition, most hits filed as inhibitors. 690 compounds, 22% hits. AID 1508646; active = clear falling dose curves in both reporters; inconclusive = both reporters move, but less clearly or upward; inactive = either reporter flat; the % is the FLuc reporter signal; also: potency is read from the fitted curve at half-maximal effect
PMP22 HiBiT cnf – rat PMP22 protein level modulation, confirmatory; shares compounds with PMP22 txn; S16 Schwann cells Pmp22-HiBiT, luminescence, 48 h; Potency, µM (titrated, usually from 27.9 µM), for the others: top-dose activity change, negative = inhibition, usual class: inhibitors; 95 tested, under 10 active; AID 1508647
Target sequence (P25094 whole entry, looked up): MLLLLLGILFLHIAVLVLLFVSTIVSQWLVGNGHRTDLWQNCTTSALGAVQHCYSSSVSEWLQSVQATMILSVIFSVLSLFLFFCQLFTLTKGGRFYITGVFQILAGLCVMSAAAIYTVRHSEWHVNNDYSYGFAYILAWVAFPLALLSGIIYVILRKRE
* marks the source's active call; other numbers are inactive results; i = inactive; ? = inconclusive; nt = no result shown. Rows were chosen to be rich in hits. Some 2.8% of all compounds tested hit in one or more screens of this group. Unless noted, calls follow the shape of the dose curve; as a rule, active = well fitted curve in the direction sought with a large enough effect; inconclusive = small, poorly fitted or top-dose-only effect, or another doubt; inactive = no such curve, though single readings can be large; an effect the other way counts as inactive or inconclusive.

SMILES | PMP22 txn | GALC G270D up | mTORC1 inh | S16 F2sN tox | NLuc sat counter | NLuc Km ctr | FLuc ctr PMP22 | S16 F2sN tox cnf | PMP22 txn conf | others
COc1ccc(NC(=O)c2nc(S(=O)(=O)Cc3ccc(C)cc3)ncc2Cl)cc1 | 11µM* | i | 3.7µM* | ? | -11% | -15% | 3% | ? | 5.8µM* | PMP22 HiBiT cnf=-9%
CCN1CCN(c2ccc(NS(=O)(=O)c3c(C)nc4sccn4c3=O)cc2Cl)CC1 | 8.9µM* | i | -17% | -13% | -7% | -1% | -12% | ? | -22%
CCOC(=O)CC(=O)CSc1nc2ccsc2c(=O)n1Cc1ccccc1 | ? | i | -10% | 8% | nt | nt | nt | nt | nt
COc1ccccc1C1C=C(c2ccc(F)cc2)Nc2nc(-c3ccc(Cl)cc3)nn21 (stereo not given) | ? | i | -16% | ? | nt | nt | nt | nt | nt
COc1ccc(N2C(=O)CSC23C(=O)N(Cc2cccc(C(F)(F)F)c2)c2ccccc23)cc1 (stereo not given) | ? | i | -5% | -20% | nt | nt | nt | nt | nt
Cc1ccc(-n2c(=O)c3ccc(C(=O)NCc4ccccc4Cl)cc3n(CC(=O)Nc3ccc(C)cc3C)c2=O)cc1 | 15µM* | i | -8% | 11% | -6% | 4% | 6% | ? | 8.5µM*
COc1ccc(CCNC(=O)Cn2c(-c3cccs3)cc3cc(F)ccc32)cc1OC | ? | i | -10% | 9% | nt | nt | nt | nt | nt | PMP22 HiBiT cnf=?
CCOc1ccccc1NC(=O)c1sc2nc(C)cc(C)c2c1N | ? | i | 3% | -2% | nt | nt | nt | nt | nt
CCc1ccc(Nc2nc3c(S(=O)(=O)c4ccc(C)cc4)nnn3c3ccsc23)cc1 | 5.8µM* | i | -11% | 3% | -10% | ? | 3% | ? | -39%
COc1ccccc1C(=O)Nc1c(C(=O)Nc2ccccc2F)oc2ccccc12 | ? | i | -11% | 4% | nt | nt | nt | nt | nt
COC(=O)c1cc2occc2n1Cc1cccc(C)c1 | ? | i | 5% | 1% | -20% | ? | 3% | 7% | 20%
O=C(CSc1nc2ccsc2c(=O)n1-c1ccc(Br)cc1)NCc1ccc(Cl)cc1 | 12µM* | i | ? | 2% | -5% | -2% | 5% | 3% | ?
COc1cc(C2CC(=O)Nc3cc4c(cc32)OCCO4)cc(Br)c1OC (stereo not given) | 0.67µM* | i | ? | ? | -4% | -8% | 4% | -4% | ?
Cc1ccccc1CSc1nc2c(sc3ccccc32)c(=O)n1CCCOC(C)C | ? | i | 1% | -24% | nt | nt | nt | nt | nt
O=C(CSc1nc(=O)n(Cc2ccncc2)c2c1CCC2)Nc1cccc(F)c1 | ? | i | -18% | 6% | nt | nt | nt | nt | nt
Cn1c(=O)oc2cc(S(=O)(=O)N3CCC(C(=O)N4CCN(c5ccccc5F)CC4)CC3)ccc21 | ? | i | -1% | -7% | nt | nt | nt | nt | nt
O=C(CCNS(=O)(=O)c1ccc2c(c1)CCN2C(=O)C1CC1)Nc1ccc(F)cc1F | ? | i | -15% | -17% | nt | nt | nt | nt | nt
CC(=O)c1ccc(N2CCN(S(=O)(=O)c3cc(-c4onc(C)c4C)ccc3C)CC2)cc1 | 10µM* | i | -14% | -15% | ? | ? | -1% | -9% | -18%
CC(C)(C)CC(=O)OCC(=O)[C@@]1(O)CC[C@H]2[C@@H]3CCC4=CC(=O)C=C[C@]4(C)[C@H]3[C@@H](O)C[C@@]21C | nt | i | nt | nt | nt | nt | nt | nt | nt
O=C(Cn1c(-c2cccs2)cc2cc(F)ccc21)NCCCN1CCN(c2ccc(F)cc2)CC1 | ? | i | -6% | 0% | nt | nt | nt | nt | nt | PMP22 HiBiT cnf=3%
CCOC(=O)c1ccccc1NC(=O)CSc1cn(CC(=O)N2CCCCC2)c2ccccc12 | -23% | i | -18% | 10% | nt | nt | nt | nt | nt
CC1CCN(S(=O)(=O)c2ccc3ncn(CC(=O)Nc4ccccc4C(F)(F)F)c(=O)c3c2)CC1 | ? | i | 3% | 0% | -12% | 2% | 5% | -11% | -15%
COc1nnc(-c2ccc(N3CCCCC3)c(NC(=O)c3ccccc3)c2)c2ccccc12 | 14µM* | i | -2% | ? | ? | ? | 5% | 0% | ?
CC(=O)c1ccc(N2CCN(C(=O)C3CCN(S(=O)(=O)c4c(C)noc4/C=C/c4ccc(C)cc4)CC3)CC2)cc1 | ? | i | 0% | -8% | -4% | 12% | -7% | -9% | -13%
CC(C)C[C@H](NC(=O)[C@H](Cc1ccccc1)NC(=O)c1cnccn1)B(O)O | nt | i | nt | nt | nt | nt | nt | nt | nt
SMILES | PMP22 txn | GALC G270D up | mTORC1 inh | S16 F2sN tox | NLuc sat counter | NLuc Km ctr | FLuc ctr PMP22 | S16 F2sN tox cnf | PMP22 txn conf | others
CCCCNc1nc2c(S(=O)(=O)c3ccc(Cl)cc3)nnn2c2ccsc12 | 20µM* | i | 5% | 0% | -14% | ? | 4% | -3% | -19%
COc1ccccc1N1CCN(CCCNC(=O)c2nnc(Cc3c(F)cccc3Cl)o2)CC1 | 13µM* | i | -8% | -3% | -1% | 1% | 10% | -9% | -23%
Cc1cccc(N2CCN(C(=O)Cn3ncc4c([nH]c5ccccc54)c3=O)CC2C)c1 (stereo not given) | ? | i | 3% | 13% | nt | nt | nt | nt | nt
O=C(Nc1ccc(Br)c2cccnc12)c1cccc2ccccc12 | 16µM* | i | -5% | 14% | -10% | 1% | 2% | 13% | ?
Cc1ccc(NC(=O)Cn2c(=O)n(-c3ccc(C)cc3)c(=O)c3ccc(C(=O)NCc4ccccc4Cl)cc32)cc1 | 4.5µM* | i | -9% | ? | -5% | 13% | -2% | 22µM* | 5.1µM* | PMP22 HiBiT cnf=?
Nc1nc(Nc2ccccc2F)sc1C(=O)c1ccc(Cl)cc1 | ? | i | -2% | 1% | nt | nt | nt | nt | nt
